Data as given in PubChem BioAssay AID1745857 (National Center for Advancing Translational Sciences (NCATS), 2022).
Out of some 120,000 compounds screened, about 370 (0.31%) were called active. About 4% were inconclusive and are not listed. The sample holds actives, similar compounds and a random draw of the others, so the mix is not that of the screen. Values without a mark were called inactive. The call rests on the fitted dose curve.

Assay: Primary qHTS Assay for Foot and Mouth Disease Virus Antivirals against NCGC Sytravon and CBC Compound Libraries: Renilla Luciferase Signal; further: nearly all actives have a fitted effect of over 55% in size
Conditions: FMDV replicon cells; series mostly up to 57.5 µM; activity change, negative = inhibition: at the top concentration
On the % scale 0 is the no-effect control and ±100 the full control effect; potency means the concentration at half of the fitted maximal effect.

Row | SMILES | activity change, negative = inhibition | Potency
1 | CN(C)S(=O)(=O)c1cccc(C(=O)Nc2cccc(Oc3ccccc3)c2)c1 | 14.5% | 
2 | O=C(CCc1ncc(-c2ccc(F)cc2)o1)NCC(c1ccccc1)N1CCCC1 (stereo not drawn) | -17.8% | 
3 | CN(C)C(CNC(=O)Cc1n[nH]c(=O)c2ccccc12)Cc1ccccc1 (stereo not drawn) | -7.02% | 
4 | COc1ccc(Nc2nc3ccccc3nc2NS(=O)(=O)c2ccc(OC)cc2)cc1 | 284% | 
5 | CCC(C)NCCC(c1ccccc1)c1ccc(C)c(C)c1O (stereo not drawn) | 17.2% | 
6 | CCOCCCNc1oc(-c2ccc(S(=O)(=O)N(C)C)cc2)nc1C#N | 11.5% | 
7 | Cc1cccc(NC(=O)CN2CCCN(c3ncc(C(F)(F)F)cc3Cl)CC2)c1 | -9.07% | 
8 | CC(Oc1ccc(C#N)cc1)C(=O)NC(C1CC1)C1CC1 (stereo not drawn) | 10.9% | 
9 | CCc1ccc(/C=C(\C#N)C(=O)NC2CC2)s1 | 0% | 
10 | COc1ccc(CNC(=O)NCc2noc3ccc(C)cc23)cc1 | 0% | 
11 | Cc1cc2nc(/N=C(\N)NC(=O)Cc3ccccc3)nc(C)c2cc1C | -1.81% | 
12 | Cc1cccc(CN2CCN(Cc3cc(=O)oc4c(C)c(O)ccc34)CC2)c1 |  | 20 µM (active)
13 | O=C(CCC(=O)c1ccc(Cl)cc1)OCc1ccc(Cl)cc1Cl | -8.65% | 
14 | Cn1nc(CC(=O)Nc2cccc(Cl)c2)c2ccccc2c1=O |  | 7.94 µM (active)
15 | CC1CC1C(=O)Nc1ccc2c(c1)CCC2 (stereo not drawn) | 9.89% | 
16 | O=C(CNS(=O)(=O)c1cccs1)N1CCN(c2ccccc2Cl)CC1 | 4.67% | 
17 | O=C(NC(Cc1cccc(F)c1)c1cccc(F)c1)C1CCOCC1 (stereo not drawn) | 13.2% | 
18 | CCCCCCCCCOc1ccc(C(=O)c2ccccc2)cc1 | 19.7% | 
19 | Brc1ccc(/C=N/Nc2nc3ccccc3c3ccccc23)cc1 | 11.2% | 
20 | COc1ccc(-c2csc3c2NC(=O)CC3c2ccc(OCC(N)=O)c(OC)c2)cc1 (stereo not drawn) |  | 2.82 µM (active)
21 | CCCC(=O)Nc1nc2ccc(CCC(=O)NCc3cc(Br)ccc3OC)cc2s1 | 106% | 
22 | Cc1ccc(C)c(NC(NC(=O)c2cccc(Cl)c2)C(Cl)(Cl)Cl)c1 (stereo not drawn) | 14.8% | 

Row | SMILES | activity change, negative = inhibition | Potency
23 | O=C(COc1ncnc2ccccc12)Nc1ccccc1Cl | 5.08% | 
24 | CC(CC(=O)Nc1ccc(O)cc1)(C(=O)O)c1ccccc1 (stereo not drawn) | 21.2% | 
25 | Cc1nn(Cc2ccc(F)cc2)c(C)c1NC(=O)c1noc2c1CCc1ccccc1-2 | -10.8% | 
26 | c1ccc(N2CCN(c3nc(N4CCCCC4)nc4nccnc34)CC2)cc1 | -1.01% | 
27 | O=C(O)c1ccc(CNCc2ccco2)cc1 | 5.71% | 
28 | COCCNC(=O)COc1cc(O)c2c(=O)cc(-c3ccccc3)oc2c1 | -3.95% | 
29 | CC(C)NC(=O)CN1CCCN(C(=O)c2cc3ccccc3n2C)CC1 | -3.01% | 
30 | COc1ccc(NC(=O)c2cccc(-n3cccc3)c2)c(OC)c1 | 21.8% | 
31 | CCCCn1c(=O)[nH]c(=O)c2c1nc(CSc1n[nH]c(C)n1)n2CC | 17% | 
32 | O=S1(=O)c2ccc(N3CCN(Cc4ccccc4F)CC3)cc2Oc2ccccc2CN1Cc1cn(Cc2ccc(Cl)cc2)nn1 | 80.6% | 
33 | Cc1cc(C)cc(Nc2nc(NCc3ccco3)nc3c2cnn3-c2ccccc2)c1 | 12.2% | 
34 | Cc1ccc(NC(=O)Cn2cc(/C=C3\NC(=O)NC3=O)c3ccccc32)cc1 | -7.74% | 
35 | O=C(CSc1ccc2c(c1)OCCCO2)NC(c1ccccc1)c1cccs1 (stereo not drawn) | 20.5% | 
36 | CC(C)Oc1ccc(C(O)(CC[N+](C)(C)C)C2CCCCC2)cc1 (stereo not drawn) | -5.33% | 
37 | COC(=O)C(N)Cc1ccc2ccccc2c1 (stereo not drawn) | -8.69% [at 1.06 µM] | 
38 | COCCn1c(SCc2cc(C)ccc2OC)nnc1-c1ccccc1 | 51.2% | 
39 | Fc1cccc(-c2nc(COc3ccc4ccc(C(F)(F)F)nc4c3)co2)c1 | 12.5% | 
40 | Cc1noc(C)c1S(=O)(=O)N(C)CC(=O)Nc1ccc(C(C)(C)C)cc1 | -15.4% | 
41 | COC1CC(OC2CCC3(C=O)[C@H]4CCC5(C)C(C6=CC(=O)OC6)CCC5(O)[C@@H]4CCC3(O)C2)OC(C)C1O (stereo partly drawn) |  | 0.398 µM (active)
42 | COc1ccc(/C=C/c2nc3ccccc3o2)cc1OCC(C)C | 2.64% | 
43 | N#Cc1ccccc1COC(=O)c1ccccc1NCCO | 17.4% | 
44 | CC(NCc1cccs1)C12CC3CC(CC(C3)C1)C2 (stereo not drawn) | 1.23% | 

Row | SMILES | activity change, negative = inhibition | Potency
45 | O=C(CC(=O)c1ccc(F)cc1)c1ccc(F)cc1 | 23.4% | 
46 | CCn1c(C)cc(C(=O)Cn2nc(C)c(C)c(C#N)c2=O)c1C | -1.09% | 
47 | COc1c(C)cccc1C(=O)Nc1cccc2ncccc12 | -15.8% | 
48 | CC(C)Sc1c(C(C)C)cnc2c1c(=O)n(C)c(=O)n2C | 13.9% | 
49 | COc1ccc(CSc2nnc(C3CC3)n2C2CC2)cc1F | 0.293% | 
50 | CCN(C(=O)Cn1c(CN2CCOCC2)nc2ccccc21)c1ccccc1 | -15% | 
51 | Cc1ncsc1C(=O)NCc1ccc(N2CCCCCC2)nc1 |  | 12.6 µM (active)
52 | COc1ccccc1NC(=O)C(=O)NCC(c1cccnc1)N1CCN(c2ccccc2F)CC1 (stereo not drawn) | -20.7% | 
53 | Cn1c(=O)c2c(ncn2CC(=O)NCCc2cccc(F)c2)n(C)c1=O | -3.59% | 
54 | O=C(Cc1ccc(F)cc1)Nc1c(NC2CCCCC2)c2ccccc2oc1=O | 37.2% | 
55 | CC(C)COc1ccc(/C=C(\C#N)C(=O)Nc2ccccc2C(=O)O)cc1 | 112% | 
56 | Fc1cc(CSc2nncn2C2CC2)c2ncccc2c1 | 34.1% | 
57 | Cc1ccc(C(=O)O)cc1S(N)(=O)=O | 2% | 
58 | Cc1cccc(NC(=O)c2cccc3ncccc23)c1 | -4.62% | 
59 | CCOC(=O)CN1C(C(=O)c2ccccc2)=C(OC(=O)CC)c2ccccc2S1(=O)=O | 1.36% | 
60 | Cc1ccc(-c2csc3c2NC(=O)CC3c2ccc(C)cc2)cc1 (stereo not drawn) | -2.07% | 
61 | CCOc1ccccc1NC(=O)N1CCC2(CC1)c1cccn1-c1ccc(C)cc1N2CC | -9.05% | 
62 | COc1ccc(NC(C)=O)cc1NC(=O)/C=C/c1nc2ccccc2o1 | -14.9% | 
63 | O=C(OC1CCCCC1=O)c1ccc(Cl)c(Cl)c1 (stereo not drawn) | 2.63% | 
64 | COC(=O)c1ccc(C(=O)NCc2ccccc2C)cc1 | 74% | 
65 | O=C(NCC1CC1)c1cc(-c2ccncc2)nc2ccccc12 | -3.62% | 
66 | CCOC(=O)c1ccccc1NC(=O)COC(=O)c1ccc2c(c1)NC(=O)C(C)S2 (stereo not drawn) | -6.77% | 

Row | SMILES | activity change, negative = inhibition | Potency
67 | Cc1ccc(CCC(=O)Nc2ccc(C)c(C)c2)s1 | -6.77% | 
68 | O=C(OCc1cccnc1)c1nn(Cc2ccccc2)c(=O)c2ccccc12 | 74.7% | 
69 | COC(=O)c1[nH]c2ccc(F)cc2c1NC(=O)CCN1CCC(C)CC1 | -9.84% | 
70 | O=C(NCc1cccnc1)C(=O)NCC(c1cccnc1)N1CCN(c2ccccc2)CC1 (stereo not drawn) | -12.2% | 
71 | COC(=O)CNC(=O)c1cc2occc2n1Cc1ccccc1 | -3.45% | 
72 | O=C1CCSc2c1cccc2C(=O)NCc1ccccc1Cl | 28.6% | 
73 | COc1ccc(C2CC(=O)Nc3c2c(=O)nc2c(C)cccn32)cc1OC (stereo not drawn) | 129% | 
74 | O=C(NCCc1ccc(F)cc1)c1[nH]c2ccccc2c1Cl | 8.36% | 
75 | CCC(C)NC(=O)COc1ccc2c(C)cc(=O)oc2c1 (stereo not drawn) | -9.07% | 
76 | C#CCN([C@H](C(=O)OC)C(C)CC)S(=O)(=O)c1ccccc1Br (stereo partly drawn) | 53.7% | 
77 | Cc1cccc(OCCn2cc(S(=O)(=O)N3CCCC3)ccc2=O)c1 | 12.5% | 
78 | CCOc1cccc2c(C)nc(Nc3nc(CSc4ccc(C)cc4)cc(=O)[nH]3)nc12 | -3.54% | 
79 | CCc1cccc(NC(=O)c2ccc3c(c2)NC(=O)CS3)c1 | -4.7% | 
80 | COc1ccc(C)cc1NC(=O)c1ccc2c(c1)NC(=O)CS2 | -2.97% | 
81 | COc1ccc(Nc2nc(-c3ccc(NC(C)=O)cc3)cs2)cc1 | 21.3% | 
82 | Cc1ccc(CC(=O)N(C)CC(=O)N(CC(C)C)c2c(N)n(CC(C)C)c(=O)[nH]c2=O)cc1C | -10.9% | 
83 | O=C(CC1(O)C(=O)N(CN2CCOCC2)c2ccccc21)c1ccc2ccccc2c1 (stereo not drawn) | 69.4% | 
84 | Cc1cccc2nc(-c3ccc(N4CCOCC4)cc3)c(Nc3ccc4c(c3)OCCO4)n12 | 0% | 
85 | CS(=O)(=O)N(CC(=O)N1CCc2ccccc2C1)c1cc(C(F)(F)F)ccc1Cl | 254% | 
86 | O=C(NCc1ccc2c(c1)CCN2C(=O)c1ccccc1)c1ccccc1 | -17.4% | 
87 | CCCOc1ccc(NC(=O)COc2cccc(C)c2C)c2cccnc12 | -14.9% | 
88 | COc1ccc(/C=C/c2ccc3cccc(O)c3n2)cc1OC | 22.5% | 

Row | SMILES | activity change, negative = inhibition | Potency
89 | Cc1c(-c2nsc(NC(=O)c3cccc(Cl)c3)n2)nnn1-c1ccccc1C(F)(F)F |  | 12.6 µM (active)
90 | Cn1c(=O)c2nc(SCC(=O)NCc3ccc(Cl)cc3)n(C)c2n(C)c1=O | -0.19% | 
91 | CC1CCN(S(=O)(=O)c2ccc3oc(=O)ccc3c2)CC1 | 24.2% | 
92 | COc1ccc(OC)c(C(O)c2nc3ccccc3n2C)c1 (stereo not drawn) | 77.3% | 
93 | CCOc1ccccc1OCC(=O)Nc1cccc2ncccc12 |  | 8.91 µM (active)
94 | CC(/C=N/NC(=O)c1ccc(C)cc1)=C\c1ccccc1 | 46.3% | 
95 | CCCCS(=O)C1CCCCC1OC(=O)c1ccccc1 (stereo not drawn) | 34.2% | 
96 | O=C(Cc1c[nH]c2ccccc12)N1CCN(C(=O)c2ccccc2)CC1 | -4.71% | 
97 | Cc1ccc(N/N=C/C=C/c2ccccc2)cc1Cl | 7.3% | 
98 | CCCCn1c(=O)[nH]c(=O)c2c1nc(CSc1nnc(-c3ccco3)n1C)n2CC | 4.85% | 
99 | CC1(C)CC(=O)C2=C(C1)N(Cc1ccccc1)C(CCC1CCCCC1)=NC2(C(F)(F)F)C(F)(F)F | 4.12% | 
100 | O=C1c2ccccc2NC(c2cnc3ccccc3n2)N1c1ccc(F)cc1 (stereo not drawn) | 2.44% | 
101 | COCCn1c(C)cc(C(=O)CSc2nnc(-c3ccccc3OC)n2-c2ccc(Cl)cc2)c1C | -11.3% [at 1.06 µM] | 
102 | CCOC(=O)c1ccc(Oc2coc3cc(OC)ccc3c2=O)cc1 | 2.18% | 
103 | COc1ccc(Br)cc1COc1ccc(C#N)cc1 | 16.7% | 
104 | CCOc1ccc(CCNC(=O)C(C)n2nc(C)n3c(cc4sccc43)c2=O)cc1OCC (stereo not drawn) | 9.5% | 
105 | Cc1c(C)[n+](=O)c2cc(F)c(F)cc2n1[O-] | 21.4% | 
106 | O=C(CN1CCCC(C(F)(F)F)C1)Nc1cccc2ncccc12 (stereo not drawn) | -0.05% | 
107 | Cc1ccccc1Cn1nc(C)c(NC(=O)c2cc(-c3ccc(F)cc3)on2)c1C | -8.22% | 
108 | Cc1ccc(NCc2cc3ccc(C)cc3[nH]c2=O)c(C)c1 | 59.9% | 
